# Assay results taken from PubChem BioAssay AID1251 (SRMLSC, 2008).
# “And” between values parts separate entries of the source, which are not always exact repeats. Identical values can stand only once. In all, about 200,000 compounds went through this assay and about 720 (0.36%) were called active. No stated cut-off is given here; in the data, active means inhibition above about 30%; inactive means the rest, inconclusive results apart. Many of the other results were omitted from the sample, so actives are more common in it than they were.
# Experiment: inhibitors of arbovirus infection in cells – cell-based, full library, 10K replicate subset, primary screen (AID 1251)
# [1] = arbovirus infection cell-based antiviral screen, at 10 µM, stronger effect = higher value
smiles,measurement,setting,value
CN(C)CCCNC(=O)/C=C/c1ccc(OCc2c(F)cccc2Cl)cc1,inhibition,[1],-27.3% (inactive)
O=C(CN1CCN(S(=O)(=O)/C=C/c2ccccc2)CC1)Nc1ccc(N2CCOCC2)cc1,inhibition,[1],-11% (inactive)
N#Cc1c(-c2ccc(F)cc2)nc(-c2ccccc2)[nH]c1=O,inhibition,[1],6% (inactive)
COc1ccc(C)cc1NC(=O)C(OC(=O)c1cccc(S(=O)(=O)N(C)c2ccccc2)c1)c1ccccc1 (stereo not given),inhibition,[1],2.04% (inactive)
CNC(=S)N1CCN(c2ccccn2)CC1,inhibition,[1],8.2% (inactive)
C=CCn1c(P(C)(=O)O)nc2ccccc21,inhibition,[1],-2% (inactive) and 0.03% (inactive)
Cc1ccc(CN2CCN(Cc3ccc4ncccc4c3)CC2CCO)cc1 (stereo not given),inhibition,[1],4.14% (inactive)
CCCCNC(=O)Nc1c(C)cc(SC#N)cc1C,inhibition,[1],-9.26% (inactive)
O=C(Nc1nnc(SCc2c(Cl)cccc2Cl)s1)C1CCCO1 (stereo not given),inhibition,[1],-0.49% (inactive)
O=C(Nc1nc(-c2ccncc2)cs1)C1COc2ccccc2O1 (stereo not given),inhibition,arbovirus infection cell-based antiviral screen; at 10 µM; stronger effect = higher value,-2.24% (inactive)
same,inhibition,arbovirus infection cell-based antiviral screen; measured here: 10K subset replicate screen; at 10 µM; stronger effect = higher value,4.95%
O=C(Nc1nnc(SCc2ccc(Cl)cc2Cl)s1)C1COc2ccccc2O1 (stereo not given),inhibition,[1],30.9% (active)
CC(=O)Nc1ccc(OCCC[n+]2cccc(C(=O)[O-])c2)cc1,inhibition,[1],1.68% (inactive)
CCN(c1ccc(NC(=O)COC(=O)CCc2nc3ccccc3n2-c2ccccc2)cc1)C(C)C,inhibition,[1],-15.1% (inactive)
Cc1c(Cl)cccc1NC(=O)Nc1ccc(C(=O)N2CCCC2)cc1,inhibition,[1],-2.79% (inactive)
O=C1N/C(=N\N=C\c2ccco2)SC1Cc1ccc(F)cc1 (stereo not given),inhibition,[1],29.1% (inactive)
O=C1NC(=Nc2ccc(Cl)cc2)SC1Cc1cccc(Cl)c1Cl (stereo not given),inhibition,[1],30.2% (active)
NC1=NC(=O)C(Cc2cccc(Cl)c2Cl)S1 (stereo not given),inhibition,[1],9.95% (inactive)
Cc1ccc(C)n1NC(=O)c1ccc([N+](=O)[O-])cc1,inhibition,[1],0.14% (inactive)
CCOC(=O)c1c(Cc2ccc(Cl)cc2)c[nH]c1C,inhibition,[1],-0.75% (inactive)
COc1cccc2c(O)cc(=O)n(C)c12,inhibition,[1],-3.62% (inactive)
Cc1nc(CNS(=O)(=O)c2cccnc2)cs1,inhibition,[1],32.7% (active)
Cc1ccc(S(=O)(=O)NCc2csc(C)n2)c(C)c1,inhibition,[1],12.2% (inactive)
Cc1nc(CNS(=O)(=O)c2ccc(Oc3ccccc3)cc2)cs1,inhibition,[1],10.3% (inactive)
N#C/C(=C\c1ccc(N2CCOCC2)o1)C(=O)N1CCOCC1,inhibition,[1],-2.38% (inactive)
N#Cc1c(NC(=O)C2CC(Cl)=CCC2C(=O)O)sc2c1CCCCC2 (stereo not given),inhibition,[1],31.9% (active)
N#Cc1c(NC(=O)CCCl)sc2c1CCCCC2,inhibition,[1],-2.94% (inactive)
N#Cc1c(NC(=O)C2CCCO2)sc2c1CCCCC2 (stereo not given),inhibition,[1],6.23% (inactive)
CC(=O)Nc1ccc(S(=O)(=O)NCC(=O)OCc2cc(=O)oc3ccc4ccccc4c23)cc1,inhibition,[1],2.02% (inactive)
Cc1cc(C)n2nc(C(=O)N(C)C(c3ccccc3)c3ccccc3)nc2n1,inhibition,[1],24.9% (inactive)
COc1cc(C(=O)NCc2ccc(-n3cccc3)cc2)cc(OC)c1OC,inhibition,[1],2.99% (inactive)
N#Cc1ccccc1Sc1ccccc1C(=O)OCC(=O)NC1CCCCC1,inhibition,[1],5.04% (inactive)
COC(=O)C1=C(NC(=O)C(C)(C)C)CCS1,inhibition,[1],2.37% (inactive)
Cc1ccnc(NS(=O)(=O)c2ccc(NC(=O)c3ccc(S(=O)(=O)N(C)C)cc3)cc2)n1,inhibition,[1],14.3% (inactive)
Cc1c(CCOC(=O)CC23CC4CC(CC(C)(C4)C2)C3)sc[n+]1Cc1ccc([N+](=O)[O-])cc1,inhibition,[1],-19.1% (inactive)
COC(=O)C1=C(C(=O)OC)C(c2cc([N+](=O)[O-])ccc2O)c2sc(=O)[nH]c2S1 (stereo not given),inhibition,[1],-2.76% (inactive)
Cc1ccc(NC(=O)c2ccccn2)cc1S(=O)(=O)N1CCOCC1,inhibition,[1],20% (inactive)
Cc1cccc(NC(=O)NC(=S)NC(=O)c2ccccc2)c1,inhibition,[1],10.4% (inactive)
CCC(=O)NCc1cc(-c2nn(C)c(=O)c3ccccc23)ccc1OC,inhibition,[1],-10.6% (inactive)
O=C(COC(=O)c1ccccc1F)Nc1cc(S(=O)(=O)N2CCOCC2)ccc1N1CCCC1,inhibition,[1],3.02% (inactive)
